PubChem BioAssay (EPA / NIEHS)
Results filed as inconclusive are left out. A structure can be active in one record and inactive in another. Activity calls are given as the source filed them. How the source made its calls, unless noted: active means hit-call score of the fitted dose curve at least 0.9, where 1 is the maximum; inconclusive means response in the unintended direction; inactive means score below 0.9.

How the values were obtained:
[1] = ATG_TCF_b_cat_CIS: Attagene CIS-FACTORIAL HepG2 Assay for human T-Cell-Factor with beta-catenin (TCF/b-cat) (AID 2282965; active means hit-call score of the fitted dose curve at least 0.9, where 1 is the maximum; inactive means score below 0.9); settings: HepG2 TCF/beta-catenin cis-reporter transcription, actives raise or lower the signal
In short: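 In this cis-format system, transfected HepG2 cells report endogenous transcription factor activity. Readout after 24 h exposure is reporter transcript abundance from RT-PCR and capillary electrophoresis, analysed for gain or loss of signal versus DMSO.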

[2] = ATG_TAL_CIS: Attagene CIS-FACTORIAL HepG2 Assay for human TAL Basal Promoter (AID 2282966; active means hit-call score of the fitted dose curve at least 0.9, where 1 is the maximum; inactive means score below 0.9;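 further: background control endpoint measuring basal TAL promoter reporter mRNA not a specific factor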); settings: HepG2 Attagene cis-factorial TAL promoter reporter; actives raise or lower the signal
In short: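 In this cell-based multiplex, HepG2 liver cells bearing cis-promoter reporter constructs are dosed for 24 hours. Total RNA is reverse-transcribed and amplified, labelled fragments are sized by capillary electrophoresis, and signal changes are fitted bidirectionally versus DMSO.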

[3] = ATG_TGFb_CIS: Attagene CIS-FACTORIAL HepG2 Assay for human Transforming Growth Factor (TGF) (AID 2282967; active means hit-call score of the fitted dose curve at least 0.9, where 1 is the maximum; inactive means score below 0.9); settings: HepG2 Attagene CIS TGFb reporter, mRNA transcription; actives raise or lower the signal
In short: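 HepG2 cells transiently transfected with cis-promoter-driven multiple reporter units measure endogenous TF activity; reporter mRNA quantified at 24 h by RT-PCR, FAM labeling, HpaI digestion and capillary electrophoresis. Bidirectional fit vs DMSO.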

[4] = ATG_VDRE_CIS: Attagene CIS-FACTORIAL HepG2 Assay for human Vitamin D Receptor Element (VDRE) (AID 2282968; active means hit-call score of the fitted dose curve at least 0.9, where 1 is the maximum; inactive means score below 0.9); settings: HepG2 VDRE cis-reporter transcription, actives raise or lower the signal
In short: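 HepG2 cells transiently transfected with cis-element reporter units, dosed 24 h; reporter mRNA measured by RT-PCR, 6-FAM labeling, HpaI digestion and capillary electrophoresis. Activity fitted bidirectionally against DMSO baseline.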

[5] = molecular target: Nuclear receptor subfamily 1 group I member 3 (Homo sapiens) (UniProt Q14994); experiment: ATG_CAR_TRANS: Attagene TRANS-FACTORIAL HepG2 Assay for human Constitutive Androstane Receptor (CAR) (AID 2282969); settings: HepG2 Attagene TRANS-FACTORIAL CAR reporter;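 further: activators raise reporter mRNA above DMSO so AC50 marks induction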
In short: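 HepG2 cells transiently transfected with multiplexed GAL4-UAS reporter units expressing chimeric NR-Gal4 proteins; compound exposure 24 h. Reporter mRNA measured by RT-PCR, 6-FAM labelling, HpaI digestion and capillary electrophoresis; gain-of-signal fitted against DMSO baseline.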

[6] = molecular target: Estrogen receptor (Homo sapiens) (UniProt P03372); experiment: ATG_ERa_TRANS: Attagene TRANS-FACTORIAL HepG2 Assay for human Estrogen Receptor alpha (ERa) (AID 2282970); settings: HepG2 Attagene TRANS ERa GAL4 reporter, mRNA
In short: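 After 24 h of compound treatment, RNA from HepG2 cells bearing transfected GAL4-UAS reporter constructs is converted to cDNA, amplified and fluorescently labelled. Capillary electrophoresis resolves the ERa-linked reporter; DMSO serves as negative control.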

[7] = molecular target: X-box-binding protein 1 (Homo sapiens) (UniProt P17861); experiment: ATG_Xbp1_CIS: Attagene CIS-FACTORIAL HepG2 Assay for human X-box Binding Protein 1 (XBP1) (AID 2282972; active means hit-call score of the fitted dose curve at least 0.9, where 1 is the maximum; inactive means score below 0.9); settings: HepG2 XBP1 cis-element reporter, Attagene multiplex; actives raise or lower the signal
In short: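 HepG2 cells transiently transfected with cis-regulated multiple reporter transcription units; endogenous transcription factor activity measured 24 hours after chemical dosing. Reporter mRNA quantified by RT-PCR, 6-FAM primer extension, HpaI digestion and capillary electrophoresis; bidirectional fitting versus DMSO.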

[8] = molecular target: Androgen receptor (Homo sapiens) (UniProt P10275); experiment: ATG_AR_TRANS: Attagene TRANS-FACTORIAL HepG2 Assay for human Androgen Receptor (AR) (AID 2282973); settings: HepG2 Attagene TRANS-FACTORIAL AR reporter transcription
In short: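 Readout is reporter transcript abundance, quantified by fluorescent RT-PCR products separated on capillary electrophoresis. Human HepG2 liver cells carried transiently transfected NR-Gal4 chimera plus GAL4-UAS reporter constructs and were dosed for 24 h; activity scored upward versus DMSO.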

[9] = ATG_GAL4_TRANS: Attagene TRANS-FACTORIAL HepG2 Assay for GAL4 (Internal Marker) (AID 2282976); settings: HepG2 Attagene TRANS GAL4 internal marker reporter
In short: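 RT-PCR/capillary electrophoresis readout of reporter mRNA. HepG2, transient MRTU transfection (GAL4-UAS reporters), 24 h compound exposure. Background-control endpoint, positive direction vs DMSO baseline.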

[10] = molecular target: Bile acid receptor (Homo sapiens) (UniProt Q96RI1); experiment: ATG_FXR_TRANS: Attagene TRANS-FACTORIAL HepG2 Assay for Farnesoid X Receptor (FXR) (AID 2282979); settings: HepG2 Attagene TRANS FXR-GAL4 reporter transcription;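 further: hits raise reporter mRNA above DMSO so AC50 marks FXR activation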
In short: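 Read-out: fluorescent reporter transcripts quantified by capillary electrophoresis after RT-PCR of total RNA. Source cells were HepG2 transiently carrying chimeric NR-GAL4 plus GAL4-UAS reporter units, dosed 24 h. Activity fitted upward relative to DMSO baseline.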

[11] = molecular target: Oxysterols receptor LXR-beta (Homo sapiens) (UniProt P55055); experiment: ATG_LXRb_TRANS: Attagene TRANS-FACTORIAL HepG2 Assay for human Liver X Receptor beta (LXRb) (AID 2282981); settings: HepG2 Attagene TRANS GAL4-LXRb reporter, mRNA
In short: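 HepG2 cells transiently transfected with multiple reporter transcription units carrying chimeric NR-Gal4 proteins acting on GAL4-UAS reporters; compound exposure 24 h. Reporter mRNA quantified by RT-PCR, 6-FAM labelling, HpaI digestion and capillary electrophoresis; gain of signal versus DMSO.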

[12] = ATG_M_06_TRANS: Attagene TRANS-FACTORIAL HepG2 Assay for M06 Transcription Factor (Internal Marker) (AID 2282983); settings: HepG2 Attagene TRANS M06 internal marker reporter
In short: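 After a 24 h chemical treatment of transfected HepG2, RNA underwent DNase I treatment, reverse transcription and reporter-specific PCR; labelled, HpaI-digested products were sized by capillary electrophoresis. Signal increase relative to DMSO defined activity.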

[13] = ATG_M_32_TRANS: Attagene TRANS-FACTORIAL HepG2 Assay for M32 Transcription Factor (Internal Marker) (AID 2282984); settings: HepG2 Attagene TRANS M32 internal marker reporter;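 further: transcript level of a background control reporter unit measured by RT-PCR and capillary electrophoresis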
In short: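 HepG2 cells transiently transfected with multiple GAL4-UAS reporter transcription units, dosed for 24 hours; reporter mRNA quantified by RT-PCR, 6-FAM primer extension, HpaI digestion and capillary electrophoresis. Gain-of-signal fitted versus DMSO baseline; internal background-control marker.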

[14] = molecular target: Nuclear receptor subfamily 4 group A member 2 (Homo sapiens) (UniProt P43354); experiment: ATG_NURR1_TRANS: Attagene TRANS-FACTORIAL HepG2 Assay for human Nuclear Receptor Related Protein 1 (NURR1) (AID 2282985); settings: HepG2 Attagene TRANS reporter, mRNA readout
In short: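 HepG2 cells transiently transfected with GAL4-UAS reporter units and chimeric NR-Gal4 constructs; chemical exposure 24 h. Reporter mRNA quantified by RT-PCR, fluorescent labelling and capillary electrophoresis; gain of signal fitted relative to DMSO baseline.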

[15] = molecular target: Steroid hormone receptor ERR1 (Homo sapiens) (UniProt P11474); experiment: ATG_ERRa_TRANS: Attagene TRANS-FACTORIAL HepG2 Assay for human Estrogen-Related Receptor alpha (ERRa) (AID 2282971); settings: HepG2 Attagene TRANS reporter, ERRa transactivation
In short: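 Transfected HepG2, 24 h dosing, ERRa-Gal4 chimera driving GAL4-UAS reporter. Readout: reporter mRNA via RT-PCR plus capillary electrophoresis (fluorescence). Positive direction vs DMSO control.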

[16] = molecular target: Estrogen-related receptor gamma (Homo sapiens) (UniProt P62508); experiment: ATG_ERRg_TRANS: Attagene TRANS-FACTORIAL HepG2 Assay for human Estrogen-Related Receptor gamma (ERRg) (AID 2282977); settings: HepG2 Attagene TRANS reporter, ERRg transactivation;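 further: hits increase reporter signal over DMSO so potencies reflect activators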
In short: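 Transient HepG2 transfectants, 24 h compound exposure, GAL4-UAS reporter mRNA by RT-PCR/6-FAM labelling/capillary electrophoresis; positive direction vs DMSO.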

[17] = molecular target: Hepatocyte nuclear factor 4-alpha (Homo sapiens) (UniProt P41235); experiment: ATG_HNF4a_TRANS: Attagene TRANS-FACTORIAL HepG2 Assay for human Hepatocyte Nuclear Factor 4 alpha (HNF4a) (AID 2282982); settings: HepG2 HNF4a transactivation reporter, mRNA readout
In short: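 HepG2 cells transiently transfected with multiplexed GAL4-UAS reporter units responsive to chimeric NR-GAL4 proteins; compound exposure 24 h. Reporter mRNA quantified by RT-PCR, 6-FAM labelling, HpaI digestion and capillary electrophoresis; gain of signal versus DMSO baseline.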

[18] = molecular target: Glucocorticoid receptor (Homo sapiens) (UniProt P04150); experiment: ATG_GR_TRANS: Attagene TRANS-FACTORIAL HepG2 Assay for human Glucocorticoid Receptor (GR) (AID 2282978); settings: HepG2 Attagene TRANS GR reporter, mRNA transcription;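 further: activators score as hits since higher reporter transcript over DMSO is fitted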
In short: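 After 24 h incubation with test chemical, transfected HepG2 cells were lysed for RNA; reporter cDNA was amplified, FAM-labelled, HpaI-digested and sized on a capillary analyser. Signal gain relative to DMSO was scored.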

[19] = ATG_M_19_TRANS: Attagene TRANS-FACTORIAL HepG2 Assay for M19 Transcription Factor (Internal Marker) (AID 2282974); settings: HepG2 Attagene TRANS-FACTORIAL M19 internal marker reporter
In short: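 Transfected HepG2 (GAL4-UAS MRTUs), 24 h compound, TriZol RNA, DNase-treated RT, reporter PCR, FAM label, HpaI digest, CE fluorescence; gain vs DMSO.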

[20] = molecular target: Oxysterols receptor LXR-alpha (Homo sapiens) (UniProt Q13133); experiment: ATG_LXRa_TRANS: Attagene TRANS-FACTORIAL HepG2 Assay for human Liver X Receptor alpha (LXRa) (AID 2282980); settings: HepG2 Attagene TRANS reporter, LXRa transactivation
In short: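 Read-out: reporter transcript levels by RT-PCR plus capillary electrophoresis, fluorescence intensity. Transiently transfected HepG2, exogenous NR-GAL4 chimera, GAL4-UAS reporters; 24 h compound exposure. Activity = increase over DMSO negative control.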

Measured: AC50

Sequence of Nuclear receptor subfamily 1 group I member 3 (Homo sapiens) (Q14994 whole entry, looked up, the tested form may be a part): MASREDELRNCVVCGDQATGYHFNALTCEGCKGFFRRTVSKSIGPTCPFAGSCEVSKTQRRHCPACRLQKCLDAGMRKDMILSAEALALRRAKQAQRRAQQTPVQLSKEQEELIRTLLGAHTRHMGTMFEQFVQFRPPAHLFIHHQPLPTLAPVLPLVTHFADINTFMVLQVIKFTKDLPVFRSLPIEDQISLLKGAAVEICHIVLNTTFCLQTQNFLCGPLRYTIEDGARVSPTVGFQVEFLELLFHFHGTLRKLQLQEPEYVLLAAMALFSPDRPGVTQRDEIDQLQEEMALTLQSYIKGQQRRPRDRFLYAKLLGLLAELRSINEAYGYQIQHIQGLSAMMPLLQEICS
Sequence of Androgen receptor (Homo sapiens) (P10275 whole entry, looked up, the tested form may be a part): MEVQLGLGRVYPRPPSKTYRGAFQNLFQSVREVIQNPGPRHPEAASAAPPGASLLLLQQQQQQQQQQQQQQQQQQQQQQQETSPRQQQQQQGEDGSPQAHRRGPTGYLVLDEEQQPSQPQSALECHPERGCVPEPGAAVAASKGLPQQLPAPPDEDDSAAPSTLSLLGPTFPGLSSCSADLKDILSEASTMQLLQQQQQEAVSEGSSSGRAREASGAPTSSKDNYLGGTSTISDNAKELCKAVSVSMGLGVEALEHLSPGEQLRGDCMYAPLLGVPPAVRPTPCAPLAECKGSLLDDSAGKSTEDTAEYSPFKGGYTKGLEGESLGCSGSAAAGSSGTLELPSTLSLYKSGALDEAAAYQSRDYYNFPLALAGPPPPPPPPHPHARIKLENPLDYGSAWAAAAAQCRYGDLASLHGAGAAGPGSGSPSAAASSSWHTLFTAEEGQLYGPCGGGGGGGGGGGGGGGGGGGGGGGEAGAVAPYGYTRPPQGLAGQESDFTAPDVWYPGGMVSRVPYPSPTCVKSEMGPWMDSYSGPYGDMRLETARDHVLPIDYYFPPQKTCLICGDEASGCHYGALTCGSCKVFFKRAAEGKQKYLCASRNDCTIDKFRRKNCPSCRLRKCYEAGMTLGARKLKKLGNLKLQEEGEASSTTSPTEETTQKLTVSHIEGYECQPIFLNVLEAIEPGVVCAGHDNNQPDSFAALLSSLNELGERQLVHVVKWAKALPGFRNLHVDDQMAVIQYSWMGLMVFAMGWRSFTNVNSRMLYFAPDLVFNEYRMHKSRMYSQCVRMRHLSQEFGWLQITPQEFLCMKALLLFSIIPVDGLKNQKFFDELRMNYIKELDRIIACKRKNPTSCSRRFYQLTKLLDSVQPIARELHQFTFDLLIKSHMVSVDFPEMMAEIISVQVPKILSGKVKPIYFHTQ
Sequence of Estrogen receptor (Homo sapiens) (P03372 whole entry, looked up, the tested form may be a part): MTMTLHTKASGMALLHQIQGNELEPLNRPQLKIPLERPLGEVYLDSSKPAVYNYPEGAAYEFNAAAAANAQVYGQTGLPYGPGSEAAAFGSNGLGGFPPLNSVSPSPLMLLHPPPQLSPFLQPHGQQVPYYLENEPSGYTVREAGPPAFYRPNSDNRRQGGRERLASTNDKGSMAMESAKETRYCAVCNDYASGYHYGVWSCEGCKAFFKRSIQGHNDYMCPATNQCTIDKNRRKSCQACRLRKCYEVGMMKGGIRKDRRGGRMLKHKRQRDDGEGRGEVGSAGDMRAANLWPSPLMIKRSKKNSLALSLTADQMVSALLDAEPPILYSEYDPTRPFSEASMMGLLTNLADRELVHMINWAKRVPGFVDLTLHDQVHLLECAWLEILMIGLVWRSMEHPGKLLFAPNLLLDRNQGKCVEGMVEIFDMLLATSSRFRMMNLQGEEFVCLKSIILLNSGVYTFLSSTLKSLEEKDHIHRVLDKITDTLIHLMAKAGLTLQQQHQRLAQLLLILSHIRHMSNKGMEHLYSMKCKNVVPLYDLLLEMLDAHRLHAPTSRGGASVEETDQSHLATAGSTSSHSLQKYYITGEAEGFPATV
Sequence of Steroid hormone receptor ERR1 (Homo sapiens) (P11474 whole entry, looked up, the tested form may be a part): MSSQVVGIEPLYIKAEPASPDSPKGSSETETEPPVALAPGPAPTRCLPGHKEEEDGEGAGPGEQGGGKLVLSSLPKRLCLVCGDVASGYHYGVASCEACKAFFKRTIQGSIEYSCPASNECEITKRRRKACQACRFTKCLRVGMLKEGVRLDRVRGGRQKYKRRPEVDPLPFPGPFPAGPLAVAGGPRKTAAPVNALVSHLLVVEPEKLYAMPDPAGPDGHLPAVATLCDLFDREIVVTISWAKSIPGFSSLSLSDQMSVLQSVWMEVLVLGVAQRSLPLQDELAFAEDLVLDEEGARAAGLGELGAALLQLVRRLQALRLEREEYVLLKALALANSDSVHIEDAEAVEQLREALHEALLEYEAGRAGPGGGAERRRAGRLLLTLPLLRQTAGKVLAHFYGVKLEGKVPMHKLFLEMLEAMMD
Sequence of Glucocorticoid receptor (Homo sapiens) (P04150 whole entry, looked up): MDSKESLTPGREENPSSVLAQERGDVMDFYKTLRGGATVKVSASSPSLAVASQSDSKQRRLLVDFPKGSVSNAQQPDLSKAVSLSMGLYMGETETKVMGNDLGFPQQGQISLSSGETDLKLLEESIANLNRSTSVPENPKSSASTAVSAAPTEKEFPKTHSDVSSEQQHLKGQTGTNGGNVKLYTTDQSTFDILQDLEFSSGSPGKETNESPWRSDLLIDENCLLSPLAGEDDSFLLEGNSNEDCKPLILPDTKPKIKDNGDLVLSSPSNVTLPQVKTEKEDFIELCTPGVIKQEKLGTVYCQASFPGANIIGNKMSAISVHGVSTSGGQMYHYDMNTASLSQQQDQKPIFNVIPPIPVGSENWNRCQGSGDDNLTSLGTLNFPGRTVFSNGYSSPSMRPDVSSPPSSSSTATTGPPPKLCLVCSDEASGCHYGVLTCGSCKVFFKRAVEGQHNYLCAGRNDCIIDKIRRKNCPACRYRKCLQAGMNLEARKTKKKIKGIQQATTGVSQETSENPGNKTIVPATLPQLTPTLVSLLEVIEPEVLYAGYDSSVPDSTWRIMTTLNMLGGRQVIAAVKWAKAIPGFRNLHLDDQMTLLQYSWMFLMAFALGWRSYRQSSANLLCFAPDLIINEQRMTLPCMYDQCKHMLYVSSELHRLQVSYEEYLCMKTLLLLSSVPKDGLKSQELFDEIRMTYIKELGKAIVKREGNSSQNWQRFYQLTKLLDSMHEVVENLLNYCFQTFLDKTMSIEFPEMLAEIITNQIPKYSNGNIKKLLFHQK
Sequence of Hepatocyte nuclear factor 4-alpha (Homo sapiens) (P41235 whole entry, looked up, the tested form may be a part): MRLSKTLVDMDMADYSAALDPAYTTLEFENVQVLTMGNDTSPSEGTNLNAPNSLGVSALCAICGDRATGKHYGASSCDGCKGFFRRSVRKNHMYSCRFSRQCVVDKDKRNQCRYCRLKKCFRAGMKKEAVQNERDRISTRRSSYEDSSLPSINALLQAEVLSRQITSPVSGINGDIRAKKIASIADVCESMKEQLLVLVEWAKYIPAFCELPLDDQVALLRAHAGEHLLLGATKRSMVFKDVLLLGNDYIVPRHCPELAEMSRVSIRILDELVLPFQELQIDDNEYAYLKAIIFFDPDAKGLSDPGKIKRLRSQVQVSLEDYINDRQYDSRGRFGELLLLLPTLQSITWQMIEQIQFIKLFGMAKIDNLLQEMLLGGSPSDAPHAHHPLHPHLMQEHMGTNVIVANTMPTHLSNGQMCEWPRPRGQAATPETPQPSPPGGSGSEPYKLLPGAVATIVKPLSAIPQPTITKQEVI
Sequence of X-box-binding protein 1 (Homo sapiens) (P17861 whole entry, looked up): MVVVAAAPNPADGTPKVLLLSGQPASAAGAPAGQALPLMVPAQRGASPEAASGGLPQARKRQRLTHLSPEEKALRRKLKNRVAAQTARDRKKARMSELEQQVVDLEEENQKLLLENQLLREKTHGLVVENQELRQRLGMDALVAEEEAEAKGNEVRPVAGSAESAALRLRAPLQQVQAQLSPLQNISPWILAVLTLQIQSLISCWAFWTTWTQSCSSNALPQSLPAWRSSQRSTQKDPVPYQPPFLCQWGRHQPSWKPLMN
Sequence of Estrogen-related receptor gamma (Homo sapiens) (P62508 whole entry, looked up, the tested form may be a part): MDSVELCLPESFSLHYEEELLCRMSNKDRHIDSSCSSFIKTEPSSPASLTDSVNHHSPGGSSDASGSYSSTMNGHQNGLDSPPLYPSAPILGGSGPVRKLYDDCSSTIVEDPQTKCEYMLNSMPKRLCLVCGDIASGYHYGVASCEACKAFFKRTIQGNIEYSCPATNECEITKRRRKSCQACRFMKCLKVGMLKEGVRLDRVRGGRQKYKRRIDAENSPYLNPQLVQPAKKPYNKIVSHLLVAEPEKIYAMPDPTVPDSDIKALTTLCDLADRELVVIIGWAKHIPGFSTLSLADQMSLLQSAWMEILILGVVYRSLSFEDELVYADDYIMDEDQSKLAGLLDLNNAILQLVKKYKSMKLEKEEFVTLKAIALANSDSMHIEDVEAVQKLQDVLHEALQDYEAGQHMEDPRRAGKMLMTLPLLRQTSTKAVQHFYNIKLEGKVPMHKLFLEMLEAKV
Sequence of Bile acid receptor (Homo sapiens) (Q96RI1 whole entry, looked up, the tested form may be a part): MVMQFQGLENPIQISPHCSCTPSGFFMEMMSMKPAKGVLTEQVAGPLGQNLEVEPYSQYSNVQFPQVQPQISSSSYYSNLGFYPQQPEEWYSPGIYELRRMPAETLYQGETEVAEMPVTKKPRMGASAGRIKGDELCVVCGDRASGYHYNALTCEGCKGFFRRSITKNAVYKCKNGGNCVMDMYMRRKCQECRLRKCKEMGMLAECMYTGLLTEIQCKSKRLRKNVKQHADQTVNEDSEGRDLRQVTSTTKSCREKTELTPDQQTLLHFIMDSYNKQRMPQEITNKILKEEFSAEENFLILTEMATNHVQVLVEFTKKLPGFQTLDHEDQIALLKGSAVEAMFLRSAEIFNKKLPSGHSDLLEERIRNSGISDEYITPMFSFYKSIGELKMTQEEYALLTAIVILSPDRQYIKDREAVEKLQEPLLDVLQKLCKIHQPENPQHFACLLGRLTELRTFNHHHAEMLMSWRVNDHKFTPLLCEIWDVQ

CCOP(=S)(S)OCC
not listed: [15] | [16] | [17] | [18] | [19] | [20]
inactive: all other assays above

COCCOCCO
inactive: [1] | [2] | [3] | [4] | [5] | [15] | [7] | [9] | [16] | [12]

N#C/C=C/c1ccccc1
inactive: [1] | [2] | [3] | [4] | [5] | [7] | [8] | [17] | [12] | [13] | [14]

O=c1[nH]c2ccccc2c(=O)o1
inactive: [1] | [2] | [3] | [4] | [5] | [6] | [7] | [9] | [18] | [12] | [14]

CC(=O)c1ccc(-c2ccccc2)cc1
active: [4] 32 µM
not listed: [6] | [9] | [11] | [15] | [16] | [17] | [19] | [20]
inactive: all other assays above

Nc1cc2c3c(c1)C(c1ccccc1)=N[C@@H](NC(=O)c1cccnc1)C(=O)N3CC2
active: [4] 38.4 µM | [7] 92.1 µM
inactive: [1] | [2] | [3] | [5] | [6] | [18] | [17] | [12] | [13] | [14]

C/C(=N\NC(=O)Nc1cc(F)cc(F)c1)c1ncccc1C(=O)O
not listed: [8] | [11] | [15] | [16] | [20]
inactive: all other assays above

CC1(C)CN=C(NN=C(/C=C/c2ccc(C(F)(F)F)cc2)/C=C/c2ccc(C(F)(F)F)cc2)NC1
inactive: [4] | [5] | [7] | [19] | [18] | [10] | [14]
active: [1] 19.4 µM | [2] 4.22 µM | [3] 11.1 µM | [6] 4.59 µM

OCC(F)(F)OC(F)(F)C(F)(F)OC(F)(F)C(F)(F)OC(F)(F)F
not listed: [6] | [11] | [17] | [20]
inactive: all other assays above

CC(O)C(F)(F)C(F)(F)F (stereo unspecified)
not listed: [6] | [11] | [17] | [20]
inactive: all other assays above

CCCCCCCc1ccc(O)cc1
not listed: [6] | [10] | [15] | [16] | [20]
inactive: all other assays above

FC(F)(F)c1ccc(Cl)cc1
not listed: [6] | [8] | [10] | [14] | [15] | [16] | [17] | [19]
inactive: all other assays above

c1ccc2c(c1)sc1ccccc12
active: [6] 63.7 µM
not listed: [8] | [9] | [11] | [14] | [16] | [17] | [20]
inactive: all other assays above

O=C(O)C(F)(F)OC(F)(F)C(F)(F)OC(F)(F)F
not listed: [6] | [14] | [20]
inactive: all other assays above

CCOP(=S)(OCC)SCn1nnc2ccccc2c1=O
active: [4] 1.61 µM | [6] 3.08 µM | [10] 26.5 µM | [14] 100 µM
not listed: [8] | [9] | [11] | [12] | [20]
inactive: all other assays above

[N-]=[N+]=[N-]
active: [11] 100 µM
inactive: [1] | [2] | [3] | [4] | [5] | [7] | [12] | [14]

COC(=O)C(F)(F)C(F)(F)OC(F)(C(F)(F)F)C(F)(F)OC(F)=C(F)F (stereo unspecified)
active: [1] 9.92 µM | [4] 18.3 µM
inactive: [1] | [2] | [4] | [5] | [15] | [7] | [8] | [19] | [9] | [16] | [18] | [10] | [12] | [13] | [14]
